Several values for one entry are separate records, joined by “and”; a condition that tells them apart may be missing. Identical values can stand only once. Activity calls are given as the source filed them.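 The calls were made as follows, unless noted: active = inhibition at or above 50% relative to wild type and mutant plate controls; inactive = inhibition below 50%.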
How the values were obtained:
[1] = inhibitors of TNFa-induced NFkB p65 translocation, primary screen, imaging, HUVEC, MLSMR starter and 10KST1 sets (AID 438;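 active = inhibition above 20% together with a positive visual image hit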;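 also: compound added about 3h40 before a 20 min TNFalpha stimulation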;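 as to inhibition: signal is the nuclear over cytoplasmic p65 intensity ratio per well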); settings: HUVEC TNFa-induced p65 nuclear translocation; cell count: measured here: nuclei count (cytotoxicity indicator), at 2.08 µM; inhibition: at 2 µM, stronger effect = higher value, 0% TNFa-plus-vehicle, 100% no-TNFa wells
[2] = reduction of polyQ htt aggregates in cells – imaging, exon1htt(103Q)mCFP cells, high-content imaging, primary screen (AID 483;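 active = visual image review flags a hit and inhibition of aggregation exceeds 20%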;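 also: compound exposure lasted 3 days before fixation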;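 as to nuclei count: percent of the per-plate median nuclei count of sample wells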); settings: exon1htt(103Q)mCFP cell line, aggregate imaging, at 2 µM; inhibition of aggregation: stronger effect = higher value; nuclei count: measured here: cell count, toxicity
[3] = endothelial E-selectin expression blockers – imaging, HUVEC, immunofluorescence, MLSMR starter and 10KST1 sets, primary screen (AID 487;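 active = visually confirmed hit in the image check and inhibition above 20%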;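 as to inhibition: signal is fraction of cell area covered by stained E-selectin grains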;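 as to nuclei count: 100% = median nuclei count of all wells on the same plate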); settings: HUVEC TNFalpha-induced E-selectin immunofluorescence imaging, at 2 µM; inhibition: stronger effect = higher value; nuclei count: measured here: cell number, toxicity
[4] = Primary imaging screen for DUSP6 inhibitors that restore phospho-Erk in transfected HeLa cells, chemical complementation (AID 609;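 active = compounds giving at least 50% inhibition in the cell-based MKP-3 phosphatase rescue imaging test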;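 as to inhibition: phospho-Erk level distribution per well compared with pooled transfected vehicle control wells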); settings: HeLa MKP-3 transfected, phospho-Erk imaging KS statistic, at 10 µM, cells stimulated with TPA for 15 min
[5] = target: Dual specificity protein phosphatase 6 (Homo sapiens) (UniProt Q16828); test: as above; settings: HeLa MKP-3 transfected, phospho-Erk imaging KS statistic; at 10 µM; stronger effect = higher value; cells stimulated with TPA for 15 min
[6] = target: Voltage-gated potassium channel subunit beta-2 (Rattus norvegicus) (UniProt P62483); test: inhibitors of rat Kvbeta2 reductase activity – biochemical, NADPH fluorescence, primary screen (AID 622;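 active = fluorescence slope higher than the sample average by over 3 SD, cut at about -0.22 in these data, passing the limit was not always enough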;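 also: slope of raw intensity against log time taken from 70 to 1610 s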); settings: recombinant KvBeta, 4-cyanobenzaldehyde reduction, at 10 µM, stronger effect = higher value
[7] = target: Voltage-gated potassium channel subunit beta-2 (Rattus norvegicus) (UniProt P62483); test: enhancers of rat Kvbeta2 NADPH turnover – biochemical, NADPH fluorescence, primary screen (AID 623;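 active = NADPH fluorescence slope more negative than the mean of all samples by about 3 SD, 99.7% confidence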;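 also: fluorescence intensity change per second fitted from 20 to 320 s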); settings: Recombinant KvBeta, NADPH fluorescence decrease slope, 10 min; at 10 µM; stronger effect = lower value
[8] = target: Alpha-2C adrenergic receptor (Homo sapiens) (UniProt P18825); test: compounds altering alpha2C-coupled GIRK flux – cell-based, HEK293 alpha2C/GIRK1/2, thallium flux, primary screen (AID 624;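 active = fluorescence slope after compound addition differing from the mean of all screened samples at 99.7% confidence, in either direction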;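 also: slope of fluorescence ratio to pre-addition baseline per second over 15 to 24 s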); settings: thallium flux BTC fluorescence, at 10 µM, actives lie on both sides
[9] = inhibitors of larval lipid processing in zebrafish, primary screen, whole organism, PED6 fluorescence, gall bladder and intestine (AID 686;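 active = a full or partial loss of lipid-probe fluorescence in the fish gall bladder, intestine or both, judged by eye; inactive = no fluorescence loss, or compound toxic to the fish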;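 also: larvae 5 to 7 days old with five fish per well; signal comes from phospholipase A2 cleavage of quenched PED6 carried via bile; overnight exposure to compound and PED6 before scoring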); settings: Zebrafish larvae PED6 lipid processing, fluorescence scoring; screened at 20 µM (by protocol)
[10] = loss of swimming-algae plug formation – whole organism, Chlamydomonas reinhardtii, WT vs cilia-less mutant, absorbance, 96-well, primary screen (AID 463189); settings: Chlamydomonas reinhardtii gravitaxis, OD600 absorbance, 2 days; at 10 µM; stronger effect = higher value;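 also: 0% = wild type cc124 cells in DMSO and 100% = ciliumless bld1 mutant cells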
[11] = blockers of RIG-like receptor reporter activation – cell-based, Sendai virus stimulus, luciferase, 10K MLSCN set, TLR/RLR signaling modifier project, primary screen (AID 602276;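 active = inhibition at or above 50% at 10 µM; inactive = inhibition below 50%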;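 also: firefly luciferase from ISG56 promoter only with Renilla not read in this screen; 0% = Sendai virus plus DMSO and 100% = medium plus DMSO without virus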); settings: HEK293 RL24 IRF3 luciferase reporter, at 10 µM, stronger effect = higher value
[12] = TLR3 IRF3 reporter activation blockers – cell-based, poly I:C stimulus, luciferase, 10K MLSCN set, primary screen (AID 602277;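 active = inhibition of the reporter signal at or above 50%; inactive = inhibition below 50%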); settings: HEK293-TLR3 RL24 IRF3 luciferase reporter, at 10 µM, stronger effect = higher value
[13] = measured here: cell density z-score
[14] = measured here: nuclear c-Myc green intensity z-score
[15] = measured here: nuclear pErk red intensity z-score, stronger effect = higher value

Sequence of Voltage-gated potassium channel subunit beta-2 (Rattus norvegicus) (P62483 whole entry, looked up): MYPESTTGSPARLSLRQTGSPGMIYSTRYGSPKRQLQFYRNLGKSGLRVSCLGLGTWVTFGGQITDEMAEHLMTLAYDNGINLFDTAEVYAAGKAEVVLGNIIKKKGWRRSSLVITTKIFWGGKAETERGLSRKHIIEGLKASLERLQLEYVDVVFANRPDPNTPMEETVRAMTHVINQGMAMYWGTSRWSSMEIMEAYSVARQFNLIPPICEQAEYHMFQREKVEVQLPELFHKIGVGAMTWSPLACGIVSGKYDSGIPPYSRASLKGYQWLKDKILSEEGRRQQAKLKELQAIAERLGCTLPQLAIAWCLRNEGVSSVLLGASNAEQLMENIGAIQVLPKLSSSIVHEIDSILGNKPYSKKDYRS
Sequence of Dual specificity protein phosphatase 6 (Homo sapiens) (Q16828 whole entry, looked up): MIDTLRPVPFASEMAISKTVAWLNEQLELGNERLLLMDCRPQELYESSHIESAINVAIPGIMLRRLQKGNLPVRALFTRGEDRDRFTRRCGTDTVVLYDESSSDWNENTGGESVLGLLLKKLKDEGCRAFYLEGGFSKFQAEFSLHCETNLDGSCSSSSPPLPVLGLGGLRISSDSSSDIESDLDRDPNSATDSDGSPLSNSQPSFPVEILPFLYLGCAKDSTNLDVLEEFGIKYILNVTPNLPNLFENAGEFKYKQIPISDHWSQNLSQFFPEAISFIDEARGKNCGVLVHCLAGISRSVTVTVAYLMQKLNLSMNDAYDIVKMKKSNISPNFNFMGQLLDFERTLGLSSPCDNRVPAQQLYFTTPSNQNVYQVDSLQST
Sequence of Alpha-2C adrenergic receptor (Homo sapiens) (P18825 whole entry, looked up): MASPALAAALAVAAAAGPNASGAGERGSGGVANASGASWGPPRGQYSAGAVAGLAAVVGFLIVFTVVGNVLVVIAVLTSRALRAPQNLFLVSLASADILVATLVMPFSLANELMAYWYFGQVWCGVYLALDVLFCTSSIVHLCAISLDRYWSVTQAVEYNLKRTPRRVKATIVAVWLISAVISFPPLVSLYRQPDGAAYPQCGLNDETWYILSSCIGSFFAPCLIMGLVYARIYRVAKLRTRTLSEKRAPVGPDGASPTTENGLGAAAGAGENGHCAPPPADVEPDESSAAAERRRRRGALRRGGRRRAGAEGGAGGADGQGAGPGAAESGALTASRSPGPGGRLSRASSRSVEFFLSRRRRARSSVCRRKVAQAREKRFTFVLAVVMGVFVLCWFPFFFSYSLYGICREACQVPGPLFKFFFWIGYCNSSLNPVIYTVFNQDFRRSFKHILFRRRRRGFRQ

Compound	cell count [1]	inhibition [1]	inhibition of aggregation [2]	nuclei count [2]	inhibition [3]	nuclei count [3]	z-score [4, 13]	z-score [4, 14]	z-score [4, 15]	inhibition [5]	fluorescence slope [6]	NADPH fluorescence slope [7]	slope [8]	outcome [9]	inhibition [10]	inhibition [11]	inhibition [12]
CCOC(=O)CSC1=C(C#N)C(c2ccc3c(c2)OCO3)CC(=O)N1 (stereo not given)	562	-1.1% (inactive)	-16.1% (inactive)	82.2%	-43.4% (inactive)	80.7%	-0.992	0.745	0.964	3.66% (inactive)	-0.471 (inactive)	-0.000313 (inactive)	0.00534 (inactive)	inactive	14.3% (inactive)	36.8% (inactive)	34.7% (inactive)
CCCC(CCC)C(=O)OC1C[C@H]2CC[C@@H](C1)[N+]2(C)C (stereo not given in full)	587	-4.2% (inactive)	35.6% (inactive)	88.1%	-72.6% (inactive)	132%	0.0581	0.732	-0.0735	9.37% (inactive)	-0.488 (inactive)	-5e-05 (inactive)	0.0052 (inactive)	inactive	17.7% (inactive)	18.2% (inactive)	42.2% (inactive)
C[C@]12CCC(=O)C=C1CC[C@@H]1[C@@H]2[C@@H](O)C[C@@]2(C)[C@H]1CC[C@]2(O)C(=O)COC(=O)CCC(=O)O	638 and 636	1.3% (inactive) and -6.2% (inactive)	-14.6% (inactive) and 5.9% (inactive)	81.4% and 75.3%	-73.5% (inactive) and -140% (inactive)	113% and 141%	-0.295 and 0.975	-0.899 and -0.385	-0.0646 and -0.0458	7.39% (inactive) and 11.3% (inactive)	-0.492 (inactive) and -0.463 (inactive)	-9e-05 (inactive) and -1.6e-05 (inactive)	0.00441 (inactive) and 0.00453 (inactive)	inactive	1.85% (inactive) and -7.48% (inactive) and -3.81% (inactive)	5.11% (inactive) and 1.12% (inactive)	30.2% (inactive) and 30.8% (inactive)
Cc1noc(COc2ccccc2OCC(O)CNC(C)(C)C)n1 (stereo not given)	623	-11.7% (inactive)	16.2% (inactive)	89.4%	-52.1% (inactive)	128%	-0.283	1.24	2.27	-16.8% (inactive)	-0.496 (inactive)	-2.4e-05 (inactive)	0.0046 (inactive)	inactive	-3.71% (inactive)	16.2% (inactive)	99.7% (active)
N=c1nc(N2CCCCC2)cc(N)n1O	660	0.9% (inactive)	-1.2% (inactive)	114%	-58.5% (inactive)	138%	-0.689	-0.0187	0.315	25.7% (inactive)	-0.46 (inactive)	-6e-05 (inactive)	0.00444 (inactive)	inactive	1.56% (inactive) and -3.08% (inactive)	9.96% (inactive)	34.6% (inactive)
CCOC(=O)CSc1nc(N)c2c3c(sc2n1)CCCC3	682	-4.4% (inactive)	-8.1% (inactive)	97.3%	5.9% (inactive)	146%	-0.0379	1.11	-0.851	-3.95% (inactive)	-0.363 (inactive)	-5.9e-05 (inactive)	0.0064 (inactive)	inactive	-8.25% (inactive)	12.5% (inactive)	4.94% (inactive)
CN(C)c1ccc(C=NCC2(O)CCOC(C)(C)C2)cc1 (stereo not given)	470	-13.2% (inactive)	-13.7% (inactive)	108%	-145% (inactive)	144%	-1.86	-0.94	0.52	17.5% (inactive)	-0.423 (inactive)	-0.000132 (inactive)	0.00493 (inactive)	inactive	7.69% (inactive)	13% (inactive)	13.9% (inactive)
CCOC(=O)CSC1=C(C#N)C(=O)NC2(CCCCC2)S1	580	-10.9% (inactive)	-5.9% (inactive)	108%	-43.8% (inactive)	131%	-1.03	0.989	0.0798	-7.86% (inactive)	-0.497 (inactive)	-4.9e-05 (inactive)	0.00597 (inactive)	inactive	-1.64% (inactive)	8.53% (inactive)	100% (active)
O=[N+]([O-])c1cccc2cn[nH]c12	615	1.2% (inactive)	15.8% (inactive)	81.4%	-87% (inactive)	116%	2.27	-1.27	-1.46	3.45% (inactive)	-0.448 (inactive)	-7.3e-05 (inactive)	0.00537 (inactive)	inactive	4.7% (inactive) and 1.19% (inactive)	15.9% (inactive)	50.4% (active)
N=c1c(C(=O)NCc2ccccc2)cc2c(=O)n3ccccc3nc2n1Cc1ccco1	365	-3.1% (inactive)	-10% (inactive)	91.6%	-250% (inactive)	133%	0.674	0.212	-1.53	9.39% (inactive)	-0.375 (inactive)	-4.7e-05 (inactive)	0.00267 (inactive)	inactive	-4.74% (inactive)	-0.117% (inactive)	19.6% (inactive)
Cc1oc2cc(O)ccc2c(=O)c1-c1cnn(-c2ccccc2)c1	454	-6.5% (inactive)	-9% (inactive)	102%	-212% (inactive)	120%	-0.098	-0.0689	0.86	-9.91% (inactive)	-0.486 (inactive)	1.2e-05 (inactive)	0.00452 (inactive)	inactive	9.82% (inactive)	7.89% (inactive)	0.114% (inactive)
Nc1nc2ccc(OC(F)(F)F)cc2s1	540	-0.5% (inactive)	-1.7% (inactive)	86.1%	-27.8% (inactive)	107%	2.05	-1.62	-0.877	36.7% (inactive)	-0.427 (inactive)	2.4e-05 (inactive)	0.00474 (inactive)	inactive	4.87% (inactive) and -11.8% (inactive)	-14.6% (inactive)	-58.1% (inactive)
OCCN(CCO)c1nc(N2CCCCC2)c2nc(N(CCO)CCO)nc(N3CCCCC3)c2n1	547	-6.1% (inactive)	-4% (inactive)	110%	-59.7% (inactive)	134%	0.412	0.0897	0.61	-0.493% (inactive)	-0.056 (active)	-1.2e-07 (inactive)	0 (inactive)	inactive	1.16% (inactive) and 19.1% (inactive)	10.6% (inactive)	-14.4% (inactive)
Oc1ccc(/C=C/c2cc(O)cc(O)c2)cc1	597	2.2% (inactive)	6% (inactive)	98.6%	-78% (inactive)	118%	-1.5	-0.867	1.21	14.6% (inactive)	-0.411 (inactive)	-0.000101 (inactive)	0.00434 (inactive)	inactive	3.52% (inactive) and 10.8% (inactive)	-39.2% (inactive)	-231% (inactive)
CC1(C)Cc2c(c(N3CCOCC3)nc3sc(C#N)c(N)c23)CS1	626	-0.4% (inactive)	-6.4% (inactive)	114%	-68.9% (inactive)	120%	-0.238	-0.405	0.382	5.42% (inactive)	-0.0293 (active)	-1.7e-06 (inactive)	0.00535 (inactive)	inactive	21.2% (inactive)	-2.57% (inactive)	16.1% (inactive)
COc1ccc2c(c1)c(CC(=O)OCC(=O)O)c(C)n2C(=O)c1ccc(Cl)cc1	609	-4% (inactive)	-25.2% (inactive)	89.1%	-34.9% (inactive)	111%	-0.113	0.548	-0.549	17.3% (inactive)	-0.451 (inactive)	-3.8e-05 (inactive)	0.00555 (inactive)	inactive	14.4% (inactive)	11.9% (inactive)	36.9% (inactive)
CC(=O)OCC(=O)[C@@]12OC3(CCCC3)O[C@@H]1C[C@H]1[C@@H]3CCC4=CC(=O)C=C[C@]4(C)[C@@]3(F)[C@@H](O)C[C@@]12C	609	-5.2% (inactive)	-15.8% (inactive)	51.6%	-15.3% (inactive)	118%	0.724	0.328	0.81	5.42% (inactive)	-0.54 (inactive)	-2.6e-05 (inactive)	0.0055 (inactive)	inactive	22.1% (inactive)	8.27% (inactive)	39.3% (inactive)
CN1CCN(/C=N/c2sc3c(c2C#N)CCCCC3)CC1	536	-4.8% (inactive)	2.6% (inactive)	116%	-74.7% (inactive)	108%	-3.34	0.909	1.9	-4.27% (inactive)	-0.42 (inactive)	-6e-06 (inactive)	0.00496 (inactive)	inactive	135% (active)	-35.3% (inactive)	-83.9% (inactive)
Cc1ncc([N+](=O)[O-])n1CC(O)CCl (stereo not given)	546	-5% (inactive)	-12.8% (inactive)	100%	-91.7% (inactive)	114%	0.947	-1.73	-1.47	3.45% (inactive)	-0.5 (inactive)	2.8e-05 (inactive)	0.00498 (inactive)	inactive	-0.632% (inactive)	-0.807% (inactive)	16.6% (inactive)
CC(=Nc1ccc(C)c(C)c1)C1=C(O)CCC1=O	616	-14.9% (inactive)	30.6% (inactive)	87.4%	-30.7% (inactive)	143%	0.598	-0.724	0.505	4.72% (inactive)	-0.423 (inactive)	-4.1e-05 (inactive)	0.00609 (inactive)	inactive	2.51% (inactive)	-16.6% (inactive)	-35.9% (inactive)

Source: PubChem BioAssay
